Measurements published in PubChem BioAssay.
Calls of active or inactive are those of the source.

What was measured:
[1] = compound effects on lung adenocarcinoma cell viability – A549, calcein-AM fluorescence, 48 h, basal, profiling panel (AID 1162); settings: higher = more signal
[2] = compound effects on differentiated 3T3-L1 adipocyte viability – cell-based, 3T3-L1 adipocytes, calcein-AM fluorescence, 48 h, basal, profiling panel (AID 1163); settings: 3T3-L1 adipocytes viability, higher = more signal
[3] = compound effects on hepatocellular carcinoma cell viability – HepG2, calcein-AM fluorescence, 48 h, basal, profiling panel (AID 1164); settings: higher = more signal
[4] = compound effects on multiple myeloma cell viability – MM1S, calcein-AM fluorescence, 48 h, basal, profiling panel (AID 1165); settings: higher = more signal;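 also: viability of MM1S multiple myeloma cells under basal unstimulated conditions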
[5] = calcein-AM signal in unstimulated myeloma cells – cell-based, calcein-AM fluorescence, 48 h, PK04 Diversity Set, profiling panel (AID 1166); settings: RPMI8226 myeloma viability, higher = more signal;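 also: cells grown under basal conditions without added stimulus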
[6] = JC-1 mitochondrial signal, unstimulated HepG2 cells – cell-based, JC-1 fluorescence, 24 h, 100 nL compound, profiling panel (AID 1167); settings: HepG2 mitochondrial potential, higher = more signal
[7] = JC-1 mitochondrial signal, unstimulated adipocytes – cell-based, JC-1 fluorescence, 3T3-L1 adipocytes, 24 h, 100 nL compound, profiling panel (AID 1168); settings: JC-1 mitochondrial fluorescence, higher = more signal, called active from +8 up or from −8 down
[8] = JC-1 mitochondrial signal, unstimulated myeloma cells – cell-based, JC-1 fluorescence, RPMI8226, 24 h, 100 nL compound, profiling panel (AID 1169); settings: JC-1 mitochondrial potential fluorescence, higher = more signal
[9] = JC-1 mitochondrial signal, unstimulated MM1S myeloma – cell-based, JC-1 fluorescence, 24 h, 100 nL compound, profiling panel (AID 1170); settings: MM1S mitochondrial potential, higher = more signal
[10] = resazurin metabolic signal in A549 cells – cell-based, resazurin fluorescence, 24 h, PK04 Diversity Set, profiling panel (AID 1171); settings: A549 viability, higher = more signal, called active from +8 up or from −8 down
Also: test concentration not given here.

Row | Compound | z-score [1] | z-score [2] | z-score [3] | z-score [4] | z-score [5] | z-score [6] | z-score [7] | z-score [8] | z-score [9] | z-score [10]
1 | CCN1C(=O)[C@H]2[C@H]3[C@H](O)[C@H](O)CC(=NNC(=O)OCc4ccccc4)[C@@H]3CC[C@H]2C1=O | -0.0627 | 0.0682 | -0.131 | -0.0309 | 0.718 | -0.653 | -1.19 (inactive) | -0.118 | -0.458 | -0.32 (inactive)
2 | CCN1C(=O)[C@H]2[C@H]3[C@H](O)[C@H](O)CC(=NO[C@@H]4O[C@H](CO)[C@@H](O)[C@H](O)[C@H]4O)[C@H]3CC[C@H]2C1=O | 0.212 | -0.158 | 0.298 | -0.0327 | -0.982 | -0.68 | -1.21 (inactive) | 0.0397 | 0.652 | 0.14 (inactive)
3 | CC(=O)OC[C@H]1O[C@H](CC=NO[C@@H](C)c2cc(-c3c(C)cc(C)cc3C)no2)C=C[C@@H]1OC(C)=O | -0.937 | 0.318 | -0.799 | 0.267 | -1.29 | -0.158 | -0.845 (inactive) | 0.774 | -0.322 | -0.0973 (inactive)
4 | COC(OC)[C@@H](C)[C@H](OC)[C@@H](C)[C@H](OC)c1ccccc1 | 2.22 | 0.159 | 0.568 | -0.569 | 0.692 | 0.348 | -0.14 (inactive) | 0.404 | 1 | -0.996 (inactive)
5 | COC(=O)[C@@H]1CC[C@H](C)[C@@H](c2ccc(Br)cc2)N1 | 0.23 | 0.309 | -0.183 | 0.125 | 0.0204 | -0.0948 | -0.644 (inactive) | -0.295 | 0.214 | -0.284 (inactive)
6 | CC1(C)O[C@H]2O[C@H]([C@H](O)CON=C3[C@H]4CCn5c(=O)n(-c6ccccc6)c(=O)n5[C@H]4[C@H](O)[C@@H]4O[C@H]34)[C@H](O)[C@H]2O1 | -0.359 | 0.104 | -0.0631 | 0.112 | 0.279 | -0.494 | -1.12 (inactive) | 0.438 | 0.223 | 0.065 (inactive)
7 | CCOC(=O)NN=C1C[C@@H](O)[C@@H](O)[C@@H]2[C@@H]3C(=O)N(CC)C(=O)[C@@H]3CC[C@H]12 | 0.258 | -0.588 | 0.527 | 0.464 | 0.268 | 0.987 | -0.557 (inactive) | -0.241 | -0.809 | -0.653 (inactive)
8 | COc1ccc(COC(=O)NN=C2C[C@@H](O)[C@@H](O)[C@@H]3[C@@H]4C(=O)N(c5cccc(Oc6ccccc6)c5)C(=O)[C@@H]4CC[C@H]23)cc1 | -0.777 | 0.487 | -0.634 | 0.0646 | -1.2 | 0.89 | -1.78 (inactive) | 0.197 | -1.73 | 1.29 (inactive)
9 | C=CC[C@@H]1C=CC(ON=C(C)C)[C@@H](CO)O1 (stereo not given in full) | 1.08 | -0.521 | 0.389 | 0.255 | -0.153 | -0.459 | -0.346 (inactive) | 0.00663 | -0.644 | -0.816 (inactive)
10 | CC(C)(C)N1C(=O)[C@H]2[C@H]3[C@H](O)[C@H](O)CC(=NNC(=O)OCc4ccccc4)[C@H]3CC[C@H]2C1=O | -1.13 | 1.11 | -0.516 | -0.269 | -0.934 | -0.639 | -1.49 (inactive) | -0.411 | -0.823 | 0.321 (inactive)
11 | CC(=O)OC[C@H]1O[C@@H](ON=C2[C@H]3CCn4c(=O)n(-c5ccccc5)c(=O)n4[C@H]3[C@H](O)[C@@H]3O[C@H]23)[C@H](OC(C)=O)[C@@H](OC(C)=O)[C@@H]1OC(C)=O | -0.0311 | -1.14 | 0.707 | -0.0928 | -0.105 | -0.506 | -0.0849 (inactive) | -0.0535 | -0.64 | -0.713 (inactive)
12 | CC(CCN1CCCc2nc(C)c(C)cc21)=NO[C@@H](C)c1cn([C@H](CO)Cc2ccccc2)nn1 | 1.11 | -0.189 | -0.136 | 0.33 | 0.049 | 0.38 | 0.733 (inactive) | -0.0733 | -0.762 | -0.131 (inactive)
